Common to all, as to type: functional
Assay [1] has as its target Solute carrier family 2, facilitated glucose transporter member 1 (Homo sapiens) (UniProt P11166). The experiment in a line: ST_JUDE_LEISH: Cytotoxicity at 2uM final concentration against transgenic Leishmania Mexicana promastigotes LmGLUT1 that are glucose transport deficient and complemented with the human glucose transporter GLUT1. Activity is measured by DNA content using SYBR green in vitro.

Assay [2] deals with Hexose transporter 1 (Plasmodium falciparum) (UniProt O97467). The assay is described as follows: ST_JUDE_LEISH: Cytotoxicity at 2uM final concentration against transgenic Leishmania Mexicana promastigotes LmPfHT that are glucose transport deficient and complemented with the Plasmodium falciparum hexose transporter. Activity is measured by DNA content using SYBR green in vitro.

The target in assay [3] is Glucose transporter (Leishmania mexicana) (UniProt O61059). The assay is described as follows: ST_JUDE_LEISH: Cytotoxicity at 2uM final concentration against transgenic Leishmania Mexicana promastigotes LmGT2 that are glucose transport deficient and complemented with the L. Mexicana glucose transporter 2. Activity is measured by DNA content using SYBR green in vitro.

Sequence of Solute carrier family 2, facilitated glucose transporter member 1 (Homo sapiens) (P11166 whole entry): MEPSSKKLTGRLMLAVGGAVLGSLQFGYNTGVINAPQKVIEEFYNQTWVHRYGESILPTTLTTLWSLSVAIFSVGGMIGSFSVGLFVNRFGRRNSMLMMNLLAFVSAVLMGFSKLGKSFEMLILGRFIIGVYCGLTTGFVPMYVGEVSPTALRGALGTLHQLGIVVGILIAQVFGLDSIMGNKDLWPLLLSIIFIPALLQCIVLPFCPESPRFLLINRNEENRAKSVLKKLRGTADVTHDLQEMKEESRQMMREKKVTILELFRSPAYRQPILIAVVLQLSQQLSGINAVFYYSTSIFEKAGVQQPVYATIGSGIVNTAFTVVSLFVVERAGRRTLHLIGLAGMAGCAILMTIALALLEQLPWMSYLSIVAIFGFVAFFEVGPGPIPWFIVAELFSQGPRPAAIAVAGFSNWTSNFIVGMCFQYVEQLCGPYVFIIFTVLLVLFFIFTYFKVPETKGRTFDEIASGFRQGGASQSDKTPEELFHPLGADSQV

As a reminder, the inhibition is the drop in the measured response relative to a control, in per cent. For the compound `COc1ccc(-c2ccc(CNCc3ccsc3)cc2)cc1S(=O)(=O)NCCN1CCCC1`, the figures for the inhibition in assay [1], in assay [2] and in assay [3] were -0.99%, 0.23% and -2.28%, respectively.
As for `CC(CCCCC(=O)Nc1ccc(C(F)(F)F)cc1)NCC(O)c1cccc(Cl)c1` (stereo unspecified), the inhibition is 1.04% in assay [1], -0.95% in assay [2] and 1.56% in assay [3].
The corresponding values for `COc1cccc(CNC(=O)c2cccc(-c3cccc(CN4CCC(N5CCCC5)CC4)c3)n2)c1` are 4.26%, 4.42% and 6.93%.
Regarding `CN1CCCc2ccc(NC(=O)Nc3ccc(-c4ccccc4)cc3)cc2C1`, the figures for the inhibition in assay [1], in assay [2] and in assay [3] were -3.44%, 0.82% and -0.14%, respectively.
The corresponding values for `CC(=O)Nc1ccc(C(=O)Nc2cccc(-c3cccc(-c4nc5cc(C(F)(F)F)ccc5[nH]4)c3)c2)cn1` are -0.64%, -2.32% and -1.64%.
Take `CC(CCc1ccccc1)NCC(O)c1cccc([N+](=O)[O-])c1` (stereo unspecified): the inhibition is -0.26% in assay [1], -2.9% in assay [2] and 1.35% in assay [3].
Regarding `CCOc1ccc(-c2nc(NC(=O)Cc3cccc(OC)c3)sc2C)cc1`, the inhibition in assay [1] is 5.17%; in assay [2] it was 7.92%; in assay [3], -0.61%.
Turning to `CN(C)CCOc1ccc(-c2cc(-c3ccncc3)c(-c3ccc(Cl)c(O)c3)[nH]2)cc1`, the inhibition amounted to 1.45% in assay [1], 1.71% in assay [2] and 1.4% in assay [3].
On to `O=C(Nc1cc(Cl)cc(Cl)c1)c1cc(Cl)c(=O)n(Cc2ccc(Cl)cc2)c1`, for which the inhibition was 3% in assay [1], 5.94% in assay [2] and -0.15% in assay [3].
As for `O=S(=O)(Nc1cccc(CCN2CCC(N3CCCCC3)CC2)c1)c1ccc(Oc2ccccc2)cc1`, the values for the inhibition in assay [1], in assay [2] and in assay [3] were 4.33%, 4.71% and 2.69%, respectively.
Turning to `N#Cc1ccc(N[C@@H](CC2CCCCC2)C(=O)N[C@@H]2CCCc3ccccc32)c2ccccc12`, the inhibition in assay [1] turned out to be 0.46%; in assay [2], 1.88%; in assay [3], 0.82%.
The corresponding values for `Fc1cc(Cl)ccc1Nc1ccnc2cc(-c3ccc(CN4CCOCC4)o3)ccc12` are 20.6%, 52.9% and 43.6%.
Turning to `NC(=O)COc1cccc2c1CCN(CCN1CCC(NC(=O)c3ccc(-c4ccc(Cl)cc4)cc3)CC1)C2`, the figures for the inhibition in assay [1], in assay [2] and in assay [3] were 1.06%, 4.42% and 2.71%, respectively.
Consider `COc1cc(CN2CCC(N3CCc4cc(NC(=O)c5cc(C)on5)ccc43)C2)ccc1F` (stereo unspecified), for which the inhibition stood at 2.18% in assay [1], 2.25% in assay [2] and 3.34% in assay [3].
As for `Cc1cc(Nc2ccnc(-c3ccc(Cl)cc3)n2)ccn1`, the inhibition turned out to be 7.95% in assay [1], 8.43% in assay [2] and 8.52% in assay [3].
For the compound `COc1cccc2c(NN=Cc3ccc(Cl)cc3)ccnc12`, the values for the inhibition in assay [1], in assay [2] and in assay [3] were 2.42%, 2.54% and 2.21%, respectively.
The corresponding values for `CC(=O)c1ccccc1C(=O)N1CCOc2ccc(C(O)C(c3ccccc3)c3ccccc3)cc2C1` (stereo unspecified) are 0.04%, -1.21% and -1.21%.
As to `Cc1cccc(NC(=O)Nc2ccc(I)c(OCCN(C)C)c2)c1C`, the inhibition worked out at 15.2% in assay [1], 9.78% in assay [2] and 10.1% in assay [3].
On to `CCNc1cc(C(=O)N[C@@H](Cc2ccccc2)[C@H](O)CNC2CCCCC2)cc(N2CCCCS2(=O)=O)c1`, for which the figures for the inhibition in assay [1], in assay [2] and in assay [3] were 8.15%, 4.98% and 7.3%, respectively.
Regarding `CCCO[C@H](C(=O)OC)[C@@H](CC1Cc2ccccc2C1)C(=O)NCCC1=CCCCC1`, the inhibition was 1.54% in assay [1], 1.34% in assay [2] and 2.2% in assay [3].
Turning to `CC(=O)Nc1cccc(CNc2cc(C)nc(Nc3ccc(C)cc3)n2)c1`, the values for the inhibition in assay [1], in assay [2] and in assay [3] were 9.07%, 8.32% and 0.76%, respectively.
Turning to `O=C(NC(Nc1ccc([N+](=O)[O-])cc1)C(Cl)(Cl)Cl)c1ccc(Cl)cc1` (stereo unspecified), the inhibition is 0.96% in assay [1], -3.03% in assay [2] and -2.78% in assay [3].
Turning to `Nc1c(Cl)cc(C(O)CNCCCCCCCCCc2ccccn2)cc1Cl` (stereo unspecified), the inhibition was 0.94% in assay [1], -0.21% in assay [2] and 0.6% in assay [3].
As for `CC(C)CN1CCC(COc2ccc3ncn(-c4cc(O[C@H](C)c5ccccc5C(F)(F)F)c(C(N)=O)s4)c3c2)CC1`, the results for the inhibition in assay [1], in assay [2] and in assay [3] were 77.7%, 74.7% and 60.6%, respectively.
For `CO/N=C(\C)c1ccc2c(c1)CCN(CCC1CCC(NC(=O)c3cccc(-c4noc(C)n4)c3)CC1)CC2` (stereo unspecified), the inhibition in assay [1] was 3.41%; in assay [2] it was -1.53%; in assay [3], 0.75%.
The corresponding values for `CC(C)CNCc1ccc(-c2ccccc2CNC2CCN(Cc3ccccc3)CC2)cc1` are 7.04%, 7.66% and 5.95%.
On to `CC(C)(C)Nc1cc(C(=O)N[C@@H](Cc2ccccc2)[C@H](O)CNC2CCOCC2)cc(N2CCCCS2(=O)=O)c1`, for which the inhibition was 0.29% in assay [1], 0.07% in assay [2] and -0.61% in assay [3].
For the compound `CSc1ccc(CN2CCC(CNC(=O)c3cc(-c4ccccc4F)cs3)C2)cc1` (stereo unspecified), the results for the inhibition in assay [1], in assay [2] and in assay [3] were 0.69%, -0.86% and -3.72%, respectively.
`COc1ccc(-c2cccc(NC(=O)c3ccc(Cl)cc3)c2)cc1CN(C)CCN(C)C`: the inhibition in assay [1] amounted to 3.16%; in assay [2] it was 2.66%; in assay [3], 6.97%.
In the case of `CCOc1ccc(C(C)NC(=O)c2ccc(OC)c(Br)c2)cc1OCC` (stereo unspecified), the inhibition was 1.14% in assay [1], -0.71% in assay [2] and -0.9% in assay [3].
The corresponding values for `COc1ccccc1C1CC(c2ccccc2)=NN1C(=O)c1ccco1` (stereo unspecified) are -0.28%, -0.6% and -4.34%.
For `COc1cccc(NC(=O)Nc2cc(C)nc3ccccc23)c1`, the inhibition amounted to 4.17% in assay [1], 3.94% in assay [2] and 2.43% in assay [3].
The corresponding values for `O=C(NCCCCCN1CCC(c2c[nH]c3ccccc23)CC1)Nc1ccc(Cl)c(Cl)c1` are -1%, -1.05% and 1.89%.
As to `COc1cccc(CCc2nc3c(N4CCC(Cc5ccccc5)CC4)cccc3n2CC2CNCCO2)c1` (stereo unspecified), the inhibition in assay [1] was 9.36%; in assay [2], 9.47%; in assay [3], 8.5%.
As for `CC(C)(C)c1nn(-c2ccc(Cl)cc2)c2[nH]c(=O)c(CNCc3ccc4c(c3)OCO4)cc12`, the results for the inhibition in assay [1], in assay [2] and in assay [3] were 4.55%, 3.31% and 5.03%, respectively.
As to `O=C(Nc1cccc(CN2CCCN(Cc3ccc4c(c3)OCO4)CC2)c1)c1cc2ccccc2s1`, the figures for the inhibition in assay [1], in assay [2] and in assay [3] were -0.41%, -0.3% and -3.63%, respectively.
The corresponding values for `CCCCCCN1CCCN(Cc2ccc(C(=O)Nc3ccc(CCC)cc3)cc2)CC1` are 9.31%, 7.71% and 7.37%.

(Values after ChEMBL document CHEMBL3433997, “St. Jude Leishmania screening dataset” (2016).)
